# Rows were chosen to be rich in hits. Some 6.6% of all compounds tested hit in one or more screens of this group.
# RGS4 inhibitor: Inhibitors of Regulator of G Protein Signaling (RGS) 4: qHTS | Regulator of G-protein signaling 4 (Homo sapiens), P49798 | 390,000 tested, 0.039% active | Potency, µM (series often up to 114 µM), for the others: top-dose activity change, negative = inhibition, most hits filed as inhibitors | Transcreener GDP fluorescence polarization, RGS4-accelerated GTP hydrolysis; note: % is set by controls: 0 for no effect and ±100 for the full control effect; nearly all actives have a fitted effect of over 75% in size
# Target sequence (P49798 whole entry, looked up): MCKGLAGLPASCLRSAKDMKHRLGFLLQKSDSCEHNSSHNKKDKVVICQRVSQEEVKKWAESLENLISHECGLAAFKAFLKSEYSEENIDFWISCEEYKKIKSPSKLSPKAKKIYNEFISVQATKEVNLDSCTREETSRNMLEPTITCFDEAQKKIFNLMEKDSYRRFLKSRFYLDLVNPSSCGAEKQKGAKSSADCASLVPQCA
#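 MLSMR compounds (23 nl, pin-transferred) preincubated 10 min at room temperature with a 500nM (2x) first reagent, then RGS4 at 900nM (2x) plus Transcreener GDP mix added; fluorescence polarization (620/688 nm) read before and after 90 min at 30 °C.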
# PTAP TSG101 blk: qHTS Assay for Iinhibitors of HIV-1 Budding by Blocking the Interaction of PTAP/TSG101; Fluorescence polarization, FITC-PTAP peptide / Tsg101 binding; 340,000 tested, under 10 active; AID 493005, 2010; Potency, µM (titrated, usually from 115 µM), for inactives: at the highest dose activity change, negative = inhibition, usual class: inhibitors; active = well fitted inhibition curve with a large enough effect in the main read-out, with a control signal flat, not every such curve was filed as active; inconclusive = small, poorly fitted or top-dose-only effect, or effect the other way, or a change in a side signal; inactive = no such curve, though single readings can be large or run the other way; note: % of control where 0% means no effect
# Target sequence (Q99816 whole entry, looked up): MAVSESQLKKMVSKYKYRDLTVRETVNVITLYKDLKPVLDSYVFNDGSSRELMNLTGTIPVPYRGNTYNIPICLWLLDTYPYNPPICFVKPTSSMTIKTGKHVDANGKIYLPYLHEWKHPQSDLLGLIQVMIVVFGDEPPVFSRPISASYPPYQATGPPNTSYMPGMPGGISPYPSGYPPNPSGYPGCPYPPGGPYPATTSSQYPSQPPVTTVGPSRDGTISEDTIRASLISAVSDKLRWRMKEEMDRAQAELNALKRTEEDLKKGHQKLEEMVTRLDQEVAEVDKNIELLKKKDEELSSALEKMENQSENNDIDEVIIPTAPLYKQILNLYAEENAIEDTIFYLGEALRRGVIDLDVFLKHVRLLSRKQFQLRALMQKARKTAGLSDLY
#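 Tsg101 binding domain (10 uM final) was mixed with compound and a FITC-labeled PTAP peptide (50 nM final) in HEPES pH 7.5 buffer with NaCl, Tween 20, EDTA and TCEP; fluorescence polarization was read after 20 min at r.t.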
# MCF10A rerep: A quantitative high throughput screen for small molecules that induce DNA re-replication in MCF 10a normal breast cells; MCF 10A DNA re-replication, Hoechst nuclear intensity, 48 h; 350,000 tested, 2.9% active; Potency, µM (titrated, usually from 46.1 µM), for the others: at the top dose activity, positive = re-replication, most hits filed as activators; note: % of control where 0% means no effect; nearly all actives have a fitted effect of over 50% in size
# SW480 rereplic: A quantitative high throughput screen for small molecules that induce DNA re-replication in SW480 colon adenocarcinoma cells | SW480 DNA re-replication, Hoechst DNA content imaging, 48 h | Potency, µM (series often up to 46.1 µM), for the others: at the top dose re-replication activation, usual class: activators | 340,000 tested, 1.8% active | AID 624297, 2012; note: % of control where 0% means no effect; nearly all actives have a fitted effect of over 55% in size
#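 Cells (250 per well) received 23 nL compound or DMSO by pin tool and were kept 48 hr at 37 C, 5% CO2. Nuclei were then stained with Hoechst for 40 min and scanned for DNA content.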
# KB-3-1 tox: qHTS assay for MDR1-selective chemotherapeutics: Primary screen using the parental adenocarcinoma cell KB-3-1; KB-3-1 viability, CellTiter-Glo ATP luminescence, 72 h; 400,000 tested, 1.4% active; Potency, µM (top dose mostly 46.1 µM), most hits filed as cytotoxic; note: % is set by controls: 0 for no effect and ±100 for the full control effect; nearly all actives have a fitted effect of over 60% in size
#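 KB-3-1 cells, DMEM (no phenol red) + 10% FBS; compound by pin transfer, 72 h, 37 °C. Readout: CellTiter-Glo luminescence after 10 min. Data normalized, curve-fitted.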
# KB-V1 MDR tox: qHTS assay for MDR1-selective chemotherapeutics: Primary screen using the drug-selected MDR subline cells KB-V1 | AID 1347076, 2019 | KB-V1 MDR cells viability, CellTiter-Glo, 72 h | Potency, µM (top dose mostly 46.1 µM), actives largely listed as cytotoxic | 400,000 tested, 3.4% active; note: % is set by controls: 0 for no effect and ±100 for the full control effect; nearly all actives have a fitted effect of over 60% in size
#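 KB-V1 MDR subline cells in DMEM (phenol-red free, 10% FBS) exposed to compounds in qHTS concentration series for 72 h at 37 degrees C. Viability read by CellTiter-Glo luminescence; concentration-effect curves fitted after normalization and correction.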
# Active calls of the source: *; i = inactive; ? = inconclusive; . = no result shown; ! = repeats disagree; [ ] = remark or other dose. Unless noted, calls come from the whole dose curve; as a rule, active = well fitted curve in the direction sought with a large enough effect; inconclusive = small, poorly fitted or top-dose-only effect, or another doubt; inactive = no such curve, though single readings can be large; an effect the other way counts as inactive or inconclusive. Potency is the fitted concentration of half-maximal effect.
SMILES,RGS4 inhibitor,PTAP TSG101 blk,MCF10A rerep,SW480 rereplic,KB-3-1 tox,KB-V1 MDR tox
CC(=O)c1ccc(S(=O)(=O)Nc2ccc(-c3ccc(N4CCCCC4)nn3)cc2)cc1,9.6%,.,.,.,i,i
CN(CC(=O)Nc1ccc(Cl)cc1)C(=O)CCc1nc2sc3c(c2c(=O)[nH]1)CCCC3,-18.6%,4.4%,18.4µM*,?,i,i
O=S1(=O)CCOC[C@H](c2ccccc2)N1Cc1ccc(F)cc1,.,.,.,.,i,i
CCCC(=O)c1ccc(N2CCN(C(=O)c3ccc(Br)cc3)CC2)c(F)c1,7.6%,-4.7%,6.6%,0.1%,i,i
Cn1c(=O)c2c(nc(NCc3ccc4c(c3)OCO4)n2Cc2ccccc2)n(C)c1=O,-8.4%,-5.2%,?,?,23.1µM*,i
CCC(C)NC(=O)Nc1ccc(Br)cc1 (stereo not given),-5.9%,-2.9%,1.0%,-7.8%,i,i
CN(CCCN(Cc1ccc(Cl)cc1)c1ccc(Br)cn1)C(=S)NCCCc1cnc[nH]1,-4.0%,.,.,.,?,i
CN1CCN(CC(=O)N2c3ccccc3C(C)(c3ccc(Cl)cc3)CC2(C)C)CC1 (stereo not given),24.2%,-0.6%,1.8%,?,?,i
O=c1c2sc3ccccc3c2n(Cc2cccc(C(F)(F)F)c2)c(=O)n1Cc1ccco1,-13.8%,.,.,.,i,i
CCOC(=O)c1sc2ccccc2c1S(=O)(=O)Nc1c(C)cccc1C,-21.4%,.,.,.,i,i
CCn1c2ccccc2c(=O)c2ccccc21,-14.6%,-3.6%,23.1µM*,23.1µM*,i,i
C#C[C@]1(O)CC[C@H]2[C@@H]3CCC4=CCCC[C@@H]4[C@H]3C(=C)C[C@@]21CC,.,.,13.3µM*,3.5%,.,.
N#Cc1c(N2CCOCC2)nsc1-c1ccccc1,-28.0%,-1.7%,-2.7%,-27.1%,10.3µM*,?
CCOC(=O)c1nn(-c2cccc(Cl)c2)c2nc(CC(C)C)c(C#N)c(=O)n12,-2.3%,0.6%,23.1µM*,-7.9%,i,?
CCOc1ccc(CNC(=O)C2CCN(C3=NS(=O)(=O)C(c4ccc(C)cc4)=C3CC)CC2)cc1,16.4%,.,.,.,i,i
COc1ccc(-n2c(-c3ccc(Br)cc3)c[n+]3c2CCC3)cc1,-17.5%,-0.7%,?,2.3%,4.11µM*,i
Cc1cc(C)cc(NS(=O)(=O)c2ccc(NC(=S)NC(=O)c3ccc(Br)o3)cc2)c1,-24.6%,0.3%,-6.4%,3.8%,?,18.4µM*
COc1ccc(CN2CCC(CO)(CCOc3ccccc3)CC2)c(OC)c1C,18.5%,1.4%,13.5%,-3.8%,i,i
O=C(c1ccc2c(=O)n(CCc3ccccc3)c(=O)[nH]c2c1)N1CCN(C(=O)c2ccco2)CC1,-19.8%,.,.,.,.,.
CCCCc1ccc(C(=O)COC(=O)c2ccc3nc(C)c(C)nc3c2)cc1,.,.,.,.,?,i
Cc1ccc(CN2C(=O)c3ccccc3S(=O)(=O)c3ccc(C(=O)OCC4CCCO4)cc32)cc1 (stereo not given),24.3%,.,.,.,i,i
COc1ccc(-c2ccc(/C=C3\C(=O)N(c4ccccc4)N=C3c3ccccc3)o2)c([N+](=O)[O-])c1,8.4%,-5.5%,-1.0%,-1.5%,i,i
COc1ccc2c(c1)[nH]c1c(N3CCN(Cc4ccc5c(c4)OCO5)CC3)ncnc12,-12.1%,-1.1%,?,10.5%,?,2.59µM*
COc1ccc(OC)c(NCc2cccn2-c2nnc(N3CCCCC3)s2)c1,-14.1%,.,.,.,?,?
CCc1ccc(C2=NN(S(C)(=O)=O)C(c3cccs3)C2)cc1 (stereo not given),5.9%,-5.3%,7.8%,-7.8%,?,14.6µM*
SMILES,RGS4 inhibitor,PTAP TSG101 blk,MCF10A rerep,SW480 rereplic,KB-3-1 tox,KB-V1 MDR tox
COc1ccccc1/C=C/C(=O)OCC(=O)NC1CCCCCCC1,-14.4%,-2.1%,13.3%,-5.0%,i,i
CCOC(=O)c1cnn(-c2ccc(C(=O)Nc3cc(OC)c(OC)c(OC)c3)cc2)c1N,9.7%,.,.,.,i,i
CCOC(=O)C(C)Oc1cccc2c(=O)n(CC(=O)NCc3ccc(F)cc3)ccc12 (stereo not given),-6.8%,-1.3%,?,?,1.3µM*,1.3µM*
NC(=S)NN=Cc1nccc2c(N)cccc12,.,.,.,.,?,i
COC(=O)c1ccc(NS(=O)(=O)c2cc(-c3cc(C)no3)ccc2OC)cc1,9.9%,-1.4%,24.7%,18.4µM*,5.8µM*,?
Cn1ncc2c(Nc3ccc4ccccc4c3)ncnc21,-17.6%,-6.2%,?,16.4µM*,i,?
Cc1ccnc(NC(=O)CN(C)S(=O)(=O)c2cccc3nsnc23)c1,8.3%[11.4 µM],-6.6%,-11.1%,-1.6%,i,?
Cc1ccc(S(=O)(=O)N(CC(=O)Nc2cccnc2)c2cccc([N+](=O)[O-])c2)cc1,-21.2%,-3.4%,23.1µM*,?,.,.
Cc1ccc(-c2cnn(-c3cccc(C(F)(F)F)c3)c2N)cc1,8.1%,-5.9%,11.8%,0.5%,i,16.4µM*
CCn1c(SCC(=O)c2cc(OC)ccc2OC)nnc1C1CC1,?,-7.9%,1.4%,-5.3%,i,i
CCOC(=O)c1c(NC(=O)c2cc(Cl)ccc2Cl)sc2c1CCCC2,-1.4%,.,.,.,i,i
O=C(NNc1nc(-c2ccccc2)c2cc(Br)ccc2n1)c1ccc(S(=O)(=O)N2CCCCC2)cc1,-27.7%,-9.1%,-0.4%,15.1%,i,3.26µM*
CC(=O)Nc1ccc(-c2ccnc3c2CC(C(=O)NCc2ccccc2)O3)cc1 (stereo not given),.,.,.,.,0.0651µM*,1.3µM*
CN(C)CCCC(=O)c1ccc2c(c1)OCO2,2.0%,-4.4%,-1.6%,3.2%[9.22 µM],i,?
O=C(N/N=C/c1cc([N+](=O)[O-])ccc1O)c1cc(-c2ccccc2)nc2ccccc12,-10.4%,5.7%,?,?,?,i

# Screens (PubChem BioAssay)
